# Experimental data published in article PMC4336329 (PLoS ONE, 2015).
# The whole screen tested about 310,000 compounds, of which about 14,000 (4.5%) showed an effect of 50% or more. The effect is printed as a negative number. Shown is part of a subset that was picked to be rich in strong results.
# Target: human ether-à-go-go-related gene (hERG) potassium channel (human, UniProt Q12809)
# Test: primary screen, population patch clamp on CHO cells stably expressing hERG; higher = less effect of the substance
# 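Further: peak tail current of the secondary pulse compared with the same well before compound.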
# human ether-à-go-go-related gene (hERG) potassium channel, sequence (Q12809 whole entry, looked up): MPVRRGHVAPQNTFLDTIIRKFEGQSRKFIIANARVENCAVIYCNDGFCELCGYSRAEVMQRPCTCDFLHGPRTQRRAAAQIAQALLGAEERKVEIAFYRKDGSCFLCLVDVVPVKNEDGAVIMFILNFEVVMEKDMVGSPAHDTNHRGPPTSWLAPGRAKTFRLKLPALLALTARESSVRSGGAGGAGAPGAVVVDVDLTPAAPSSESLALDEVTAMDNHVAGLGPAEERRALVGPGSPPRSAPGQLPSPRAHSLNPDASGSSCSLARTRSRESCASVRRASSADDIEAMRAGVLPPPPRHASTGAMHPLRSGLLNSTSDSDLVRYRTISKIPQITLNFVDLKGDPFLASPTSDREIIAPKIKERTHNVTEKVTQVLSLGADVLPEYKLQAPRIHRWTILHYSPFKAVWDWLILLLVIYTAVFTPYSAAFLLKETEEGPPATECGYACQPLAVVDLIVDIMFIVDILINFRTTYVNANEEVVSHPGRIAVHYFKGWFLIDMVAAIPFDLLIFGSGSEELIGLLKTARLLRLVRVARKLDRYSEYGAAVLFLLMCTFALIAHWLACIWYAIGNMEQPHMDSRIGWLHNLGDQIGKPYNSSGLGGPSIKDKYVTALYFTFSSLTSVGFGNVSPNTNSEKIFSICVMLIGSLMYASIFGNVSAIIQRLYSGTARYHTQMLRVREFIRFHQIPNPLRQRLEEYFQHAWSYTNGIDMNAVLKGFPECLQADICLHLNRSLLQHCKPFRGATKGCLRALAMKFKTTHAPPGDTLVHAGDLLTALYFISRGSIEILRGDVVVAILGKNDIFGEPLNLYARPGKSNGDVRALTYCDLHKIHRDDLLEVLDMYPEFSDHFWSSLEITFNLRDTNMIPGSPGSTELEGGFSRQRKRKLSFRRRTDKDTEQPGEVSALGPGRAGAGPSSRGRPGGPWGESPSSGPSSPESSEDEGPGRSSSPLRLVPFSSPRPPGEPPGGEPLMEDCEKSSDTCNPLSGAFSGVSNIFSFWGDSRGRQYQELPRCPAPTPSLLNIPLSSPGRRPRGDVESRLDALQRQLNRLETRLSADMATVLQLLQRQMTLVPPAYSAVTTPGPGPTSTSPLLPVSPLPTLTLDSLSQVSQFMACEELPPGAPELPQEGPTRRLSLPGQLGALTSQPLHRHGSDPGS
row,Structure (SMILES),"hERG current change (%, negative = inhibition) at 10uM [%]"
1,COc1ccc2nc3oc(C(=O)N4CCC5(CC4)OCCO5)cc3cc2c1,-16.5
2,Cc1cc(=O)[nH]c(N/N=C/c2ccc(Br)s2)n1,-13.9
3,CN(C)CCCn1c2c(c(SCC(=O)Nc3cccc4ccccc34)nc1=O)CCC2,-38.4
4,CSC1=C(C#N)C(c2ccccc2Cl)C2=C(N1)c1ccccc1C2=O (stereo not shown),6.44
5,O=C(c1ccco1)N1CCN(C(=O)c2cc3cc([N+](=O)[O-])ccc3oc2=O)CC1,-52.4
6,CC1CCN(c2nc3c(=O)[nH]c(N)nc3n2[C@@H]2O[C@H](CO)[C@@H](O)[C@H]2O)CC1,13.6
7,CCOC(=O)N1CCN(S(=O)(=O)c2ccc(Cl)cc2)CC1,0.615
8,Cc1ccc(C(=O)Nc2nnc(Cc3ccccc3)s2)cc1,9.35
9,COc1ccc(CN2CCC(CNC(=O)NC3CCCCC3)CC2)cc1,-67.7
10,N#Cc1ncc(-c2ccc3c(c2)OCCOCCOCCOCCO3)nc1C#N,-69
11,CN1CCC(O)(c2ccc(Cl)cc2)C(C(=O)c2ccc(Cl)cc2)C1 (stereo not shown),-67.7
12,Cc1cc(Cl)c2oc(C(=O)N3CCN(c4ccncc4)CC3)c(C)c2c1,-75.9
13,CCOc1cccc(SCc2noc(C(=O)NCC3CCCO3)c2C(=O)O)c1 (stereo not shown),32.2
14,COc1ccc(N2C(=O)NC(=O)/C(=C\c3ccc([N+](=O)[O-])s3)C2=O)cc1,13.3
15,COc1ccc(N2CCN(Cc3nc4c(c(=O)n(C)c(=O)n4C)n3CCc3ccccc3)CC2)cc1,13.5
16,O=C(CSc1nnc(-c2cnccn2)n1Cc1ccco1)c1ccccc1,-16.3
17,O=P(c1ccccc1)(c1ccccc1)C(c1ccco1)N1CCOCC1 (stereo not shown),9.93
18,CCN1CCC(CNCc2cn(-c3ccc(OC)cc3)nc2-c2ccccc2Cl)C1 (stereo not shown),-9.43
19,Cl.O=C(O)CCN1CCOCC1,19.8
20,O=C(N/N=C/c1ccccc1O)C1CCCC1,8.05
21,O=C(NCCN1CCOCC1)c1cccc(Cl)c1,-1.9

row,Structure (SMILES),"hERG current change (%, negative = inhibition) at 10uM [%]"
1,O=c1[nH]c(C2CCN(S(=O)(=O)c3ccc(S(=O)(=O)NC4CC4)cc3)CC2)nc2c1nnn2Cc1ccc(F)cc1,3.81
2,COc1cc(/C=C(\C#N)C(=O)Nc2ccc3ccccc3c2)c([N+](=O)[O-])cc1OC,8.14
3,N=c1c2c3c(sc2ncn1CCCO)CCCC3,-19.5
4,CCOCCNC(=O)c1ccc2c3c(cccc13)CC2,3.39
5,Cc1nc2sccn2c(=O)c1S(=O)(=O)NCCc1ccccc1,-21.5
6,COc1cccc2c1Oc1ncccc1N(C(=O)CCC(=O)NCc1ccc(C)cc1)C2,-34.4
7,COc1ccc(C)cc1NC(=O)c1nnn(Cc2cccc(F)c2)c1N,7.11
8,C=CCNc1nc2c(c(=O)[nH]c(=O)n2C)n1CCCc1ccccc1,-4.44
9,CC(COc1ccc(/C=C/c2ccccc2)cc1)[N+](C)(C)C.[I-] (stereo not shown),-9.04
10,CCC(=O)c1cn(Cc2ccc(C#N)cc2)c2ccccc12,-71.8
11,COc1ccc(NC(=S)N(CCN(C)C)C(C)c2ccco2)cc1Cl (stereo not shown),-36.3
12,Cc1ccc(-n2ncc3c(=O)n(CC(=O)NC4CCCC4)cnc32)cc1C,5.66
13,O=C(CSc1nnc(-c2ccccc2)c(-c2ccccc2)n1)NC1CCS(=O)(=O)C1 (stereo not shown),17.3
14,Cc1nc2sc3c(c2c(=O)[nH]1)CCC3,12.1
15,Cc1cccc(OCC(O)Cn2ccnc2C)c1 (stereo not shown),-9.12
16,CCOC(=O)C1CCCN(c2c(N3CCN(c4ccccn4)CC3)c(=O)c2=O)C1 (stereo not shown),-55.5
17,COc1cc(C2CC(=O)Oc3c2c(=O)n(C)c2ccccc32)ccc1O (stereo not shown),14.7
18,CCN(c1ccccc1)P(=O)(Nc1ccccc1)Nc1ccccc1,0.944
19,Cc1ccccc1CC(=O)NCc1cccnc1,10.8
20,COc1ccc(N=C2SC(CC(=O)Nc3ccccc3)C(=O)N2CCc2ccccn2)cc1 (stereo not shown),-32.6
21,CCOc1ccc(-n2c(-c3ccc(Cl)cc3)c[n+]3c2SCC3)cc1.[Br-],-80.9

row,Structure (SMILES),"hERG current change (%, negative = inhibition) at 10uM [%]"
1,CC1Cc2ccccc2N1C(=O)COC(=O)C1=COCCO1 (stereo not shown),-7.1
2,O=C(Nc1ccc(CN2CCOCC2)cc1)c1ccc(-c2cccc([N+](=O)[O-])c2)o1,-48.3
3,COc1ccc(OC)c(CN2CCCCCC2)c1.O=C(O)C(=O)O,15.7
4,COc1ccc(N(CC(=O)Nc2ccc(C(N)=O)cc2)S(=O)(=O)c2ccc(C)c([N+](=O)[O-])c2)cc1,24
5,N#Cc1c(F)cccc1N1CCN(Cc2ccc3c(c2)OCO3)CC1,-81.3
6,O=C(O)C1=C[C@H](c2ccc(F)cc2)C[C@H](OCc2ccc(CO)cc2)O1,4.49
7,COc1ccc([N+](=O)[O-])cc1NC(=O)Cn1ccc(C(F)(F)F)n1,13.3
8,CCOc1ncccc1C(=O)N1CCN(C(c2ccccc2)c2ccccc2)CC1,5.75
9,CCCCNC(=O)Nc1ccc(Br)cn1,-16.2
10,Cc1cc(C)c(C#N)c(N2CCSCC2)n1,4.36
11,O=c1c2[nH]c3ccc(F)cc3c2ncn1CCCn1ccnc1,-61.1
12,CC(C)(C)C(=O)Nc1nnc(SCC(=O)NCc2cccs2)s1,16.3
13,O=C(c1ccc(-c2cccc(Cl)c2)o1)N1CCN(c2ccc([N+](=O)[O-])cc2)CC1,-58.9
14,CCOC(=O)c1c(C)n(C)c2ccc(OCC(O)CN3CCCCCC3)cc12.Cl (stereo not shown),-18.4
15,COc1ccc(N2CCN(C(=O)C(=O)c3c(C)n(C)c4ccccc34)CC2)cc1,10.4
16,Cc1c(C=O)c2ccccc2n1Cc1ccc(F)cc1,-43.1
17,O=C(c1ccco1)N1N=C(c2ccc3nccnc3c2)CC1c1ccccc1 (stereo not shown),-22.3
18,O=C(COc1ccc(C(=O)c2ccccc2)cc1)NC1CCCCCC1,-21.9
19,CC[n+]1c(/C=C2\C=C(C)CC(C)(C)C2)sc2ccccc21.[I-],-39.7
20,O=C(Nc1ccc(N2CCOCC2)cc1)c1cc2ccccc2o1,4.38
21,Cc1ccccc1NS(=O)(=O)c1ccc(C(=O)NCC(c2ccco2)N2CCCCC2)cc1 (stereo not shown),5.89

row,Structure (SMILES),"hERG current change (%, negative = inhibition) at 10uM [%]"
1,CCN(c1ccc(OC)cc1)S(=O)(=O)c1nnc(NC(=O)C2CCCCC2)s1,12.2
2,O=[N+]([O-])c1nn(-c2ccccc2)n(O)c1=NC1CCN(Cc2ccccc2)CC1,-58.1
3,CCOC(=O)CNC(=O)N1CCCC(C(=O)c2cc(C)c(OC)c(C)c2)C1 (stereo not shown),9.16
4,CN1CCc2c(sc(NC(=O)c3cc(Cl)sc3Cl)c2C(N)=O)C1.Cl,-59.8
5,Cc1ccc(NC(=O)CN2CCOCC2)cc1,14.1
6,COc1ccc(-n2ncc3c2CC(C)(C)CC3NC(=O)CCn2cncn2)cc1 (stereo not shown),-42.2
7,CCc1cc(=O)oc2cc(C)cc(OCC(=O)NCCCn3ccnc3)c12,-55.3
8,Cc1ccc(CCN2CC(C(=O)NCc3ccc4c(c3)OCO4)CC2=O)cc1 (stereo not shown),-37.2
9,CCOC(=O)C1CCCN(Cc2ccccc2C)C1 (stereo not shown),-15.1
10,CCN(CC(=O)NCCCN1CCOCC1)S(=O)(=O)c1cc(Cl)ccc1Cl,6.16
11,Cc1ccccc1NC(=O)CC1c2ccccc2CC(C)(C)N1C (stereo not shown),4.03
12,COc1cccc(CNC(=O)C2CSC3(C)CCC(=O)N23)c1 (stereo not shown),6.82
13,Cc1ccc(-n2c(SCC(=O)OC(C)C)nnc2-c2ccco2)cc1,-37.7
14,Cc1nc2ccc(NC(=O)N3CCC(c4ccccc4)C3)cc2nc1C (stereo not shown),-11.4
15,CCOC(=O)CSc1ccc2nnc(CCNS(=O)(=O)c3ccc(C)cc3)n2n1,4.23
16,COc1ccc(Cc2nnc(SCc3nc4ccccc4c(=O)[nH]3)n2C)cc1,-11.9
17,Cc1cccc2sc(N(CCCN(C)C)C(=O)c3sc4ccccc4c3Cl)nc12.Cl,-13.5
18,CN1CCN(c2nc(NCCOC34CC5CC(CC(C5)C3)C4)nc(OCC(F)(F)F)n2)CC1,-60.8
19,O=C(C1CC1)N1CCN(c2ccnc3cc(Cl)ccc23)CC1,-73.6
